Our source for the growth inhibition values is PubChem BioAssay (NCI).

Assay [1] can be described thus: NCI Yeast Anticancer Drug Screen. Data for the rad50 strain (AID 155).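 Further: 0% = growth of vehicle-only cultures of the same strain.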 The conditions noted are these: S. cerevisiae rad50 strain growth inhibition, hits give high values. The method, boiled down: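 Growth of the mutant yeast was measured after compound exposure and referenced to vehicle-treated cultures.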
Assay [2] in a line: NCI Yeast Anticancer Drug Screen. Data for the mec2-1 strain (AID 157). The conditions noted are these: S. cerevisiae mec2-1 strain, hits give high values. The method, boiled down: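 Yeast mec2-1 mutant treated with compound. Readout: growth inhibition vs vehicle controls.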
The nature of assay [3]: NCI Yeast Anticancer Drug Screen. Data for the sgs1 mgt1 strain (AID 161).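 Further: 0% = growth of cultures given vehicle only.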 The following applies: S. cerevisiae sgs1 mgt1 strain, hits give high values. The method, boiled down:
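Mutant yeast exposed to compound; growth scored against vehicle-only wells.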

Assay [4] in a line: NCI Yeast Anticancer Drug Screen. Data for the cln2 rad14 strain (AID 165).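 Further: 0% = growth equal to vehicle treated cultures.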 The conditions noted are these: S. cerevisiae cln2 rad14 strain, hits give high values. In a few lines: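 cln2 rad14 yeast strain; compound exposure; growth inhibition read vs vehicle controls.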
A short description of assay [5]: NCI Yeast Anticancer Drug Screen. Data for the bub3 strain (AID 167). The conditions noted are these: S. cerevisiae bub3 mutant strain, hits give high values. In a few lines: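 Whole-cell yeast assay. The mutant strain was incubated with compounds, and growth inhibition was determined by comparison with vehicle-treated cells.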
A short description of assay [6]: NCI Yeast Anticancer Drug Screen. Data for the mlh1 rad18 strain (AID 175). The conditions noted are these: S. cerevisiae mlh1 rad18 strain growth inhibition, hits give high values. The method, boiled down: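 Yeast w/ defined DNA-repair lesions; compound exposure; growth vs vehicle controls → % inhibition.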
The mark [7] stands for this setting: at 5.0 µM (retest, dose inferred, filed as 0.5).
Setting [8] is: at 50.0 µM (retest, dose inferred, filed as 5.0).

Compounds without any hit were thinned out: in the full panel of roughly 79,000, 15% have a hit. A number with no mark means an inactive call. The source made the active and inactive calls. No stated cut-off is given here; in the data, active means growth inhibition above about 70%; inactive means the rest.

`CCC(c1ccc(O)cc1)C(CC)c1ccc(O)c(O)c1` (configuration not stated): the growth inhibition in assay [1] (setting [7]) was 16%; in assay [1] (setting [8]), 98% (active); in assay [1] (at 50.0 µM) it was 99.6% (active); in assay [2] (setting [7]), 12%; in assay [2] (setting [8]), 99% (active); in assay [2] (at 50.0 µM), 99.5% (active). For the same compound, the growth inhibition in assay [3] (setting [7]) is 13%; in assay [3] (setting [8]), 99% (active); in assay [3] (at 50.0 µM), 99.5% (active); in assay [4] (setting [7]), -2%; in assay [4] (setting [8]) it was 99% (active); in assay [4] (at 50.0 µM), 99.4% (active). Moreover, the growth inhibition was 10% in assay [5] (setting [7]); 98% (active) in assay [5] (setting [8]); 99.5% (active) in assay [5] (at 50.0 µM); 12% in assay [6] (setting [7]); 97% (active) in assay [6] (setting [8]); 99.5% (active) in assay [6] (at 50.0 µM).
For the compound `C/C=C1\SC(=S)NC1=O`, the growth inhibition in assay [1] (setting [7]) was 25%; in assay [1] (setting [8]), 99% (active); in assay [1] (at 50.0 µM), 98.8% (active); in assay [2] (setting [7]), 11%; in assay [2] (setting [8]), 99% (active); in assay [2] (at 50.0 µM) it was 98.8% (active). For the same compound, the growth inhibition is 22% in assay [3] (setting [7]); 98% (active) in assay [3] (setting [8]); 99.2% (active) in assay [3] (at 50.0 µM); 6% in assay [4] (setting [7]); 98% (active) in assay [4] (setting [8]); 95.9% (active) in assay [4] (at 50.0 µM). The growth inhibition was 9% in assay [5] (setting [7]); 98% (active) in assay [5] (setting [8]); 98% (active) in assay [5] (at 50.0 µM); 36% in assay [6] (setting [7]); 99% (active) in assay [6] (setting [8]); 99.3% (active) in assay [6] (at 50.0 µM).
With `COc1cc(NS(C)(=O)=O)ccc1Nc1c2ccccc2nc2ccccc12`, the growth inhibition in assay [1] (setting [7]) was 67%; in assay [1] (setting [8]), 85% (active); in assay [1] (at 50.0 µM) it was 83.5% (active); in assay [2] (setting [7]), -5%; in assay [2] (setting [8]), 57%; in assay [2] (at 50.0 µM) it was 42.5%. For the same compound, the growth inhibition in assay [3] (setting [7]) was 9%; in assay [3] (setting [8]), 44%; in assay [3] (at 50.0 µM), 37.2%; in assay [4] (setting [7]) it was 15%; in assay [4] (setting [8]) it was 32%; in assay [4] (at 50.0 µM), 20.8%. Besides, the growth inhibition in assay [5] (setting [7]) is 14%; in assay [5] (setting [8]) it was 24%; in assay [5] (at 50.0 µM), 11.1%; in assay [6] (setting [7]), 9%; in assay [6] (setting [8]), 38%; in assay [6] (at 50.0 µM), 32.9%.
As to `O=C(O)/C=C/c1ccc([N+](=O)[O-])o1`, the growth inhibition was 12% in assay [1] (setting [7]); 50% in assay [1] (setting [8]); 87.4% (active) in assay [1] (at 50.0 µM); 5% in assay [2] (setting [7]); 38% in assay [2] (setting [8]); 80% (active) in assay [2] (at 50.0 µM). Moreover, the growth inhibition in assay [3] (setting [7]) is 9%; in assay [3] (setting [8]), 67%; in assay [3] (at 50.0 µM) it was 90% (active); in assay [4] (setting [7]), -3%; in assay [4] (setting [8]), 38%; in assay [4] (at 50.0 µM) it was 62.4%. Moreover, the growth inhibition in assay [5] (setting [7]) was 4%; in assay [5] (setting [8]), 42%; in assay [5] (at 50.0 µM), 76% (active); in assay [6] (setting [7]), 11%; in assay [6] (setting [8]), 81% (active); in assay [6] (at 50.0 µM), 93.2% (active).
For the compound `CCN(CC)CCOC(=O)CCN1CC2CCC(CC2)C1`, the growth inhibition in assay [1] (setting [7]) was 14%; in assay [1] (setting [8]), 15%; in assay [1] (at 50.0 µM) it was -35.6%; in assay [2] (setting [7]) it was 13%; in assay [2] (setting [8]), 7%; in assay [2] (at 50.0 µM), -22.1%. For the same compound, the growth inhibition in assay [3] (setting [7]) is 17%; in assay [3] (setting [8]) it was 4%; in assay [3] (at 50.0 µM), -23.9%; in assay [4] (setting [7]) it was 23%; in assay [4] (setting [8]), 3%; in assay [4] (at 50.0 µM), 9.4%. The growth inhibition in assay [5] (setting [7]) is 0%; in assay [5] (setting [8]), -4%; in assay [5] (at 50.0 µM), -32.8%; in assay [6] (setting [7]) it was 18%; in assay [6] (setting [8]), 10%; in assay [6] (at 50.0 µM), -21.4%.
`CCN(CC)Cc1c(-c2ccccc2)oc(-c2ccccc2)c1CN(CC)CC`: the growth inhibition is -15% in assay [1] (setting [7]); 33% in assay [1] (setting [8]); 64.7% in assay [1] (at 50.0 µM); 1% in assay [2] (setting [7]); 2% in assay [2] (setting [8]); -0.45% in assay [2] (at 50.0 µM). Also, the growth inhibition was -15% in assay [3] (setting [7]); 33% in assay [3] (setting [8]); -5.75% in assay [3] (at 50.0 µM); -2% in assay [4] (setting [7]); -1% in assay [4] (setting [8]); -9.8% in assay [4] (at 50.0 µM). The growth inhibition was 1% in assay [5] (setting [7]); 8% in assay [5] (setting [8]); 36.4% in assay [5] (at 50.0 µM); 2% in assay [6] (setting [7]); 32% in assay [6] (setting [8]); 67.4% in assay [6] (at 50.0 µM).
With `COC/C(Br)=C\SC#N` (tested in a mixture with another compound), the growth inhibition in assay [1] (setting [7]) is 0%; in assay [1] (setting [8]) it was 34%; in assay [1] (at 50.0 µM) it was 98.8% (active); in assay [2] (setting [7]), -14%; in assay [2] (setting [8]) it was 23%; in assay [2] (at 50.0 µM) it was 98.7% (active). In addition, the growth inhibition in assay [3] (setting [7]) is -2%; in assay [3] (setting [8]), 40%; in assay [3] (at 50.0 µM) it was 98.9% (active); in assay [4] (setting [7]), -5%; in assay [4] (setting [8]) it was 61%; in assay [4] (at 50.0 µM), 97.7% (active). For the same compound, the growth inhibition was -6% in assay [5] (setting [7]); 53% in assay [5] (setting [8]); 98.2% (active) in assay [5] (at 50.0 µM); 16% in assay [6] (setting [7]); 38% in assay [6] (setting [8]); 98.2% (active) in assay [6] (at 50.0 µM).
Turning to `CC(=O)OC1(C)C(=C(Cl)Cl)C2c3ccccc3C1c1ccccc12` (configuration not stated), the growth inhibition in assay [1] (setting [7]) is 0%; in assay [1] (setting [8]), 91% (active); in assay [1] (at 50.0 µM), 92.7% (active); in assay [2] (setting [7]) it was 19%; in assay [2] (setting [8]), 88% (active); in assay [2] (at 50.0 µM) it was 82.2% (active). Besides, the growth inhibition in assay [3] (setting [7]) is 2%; in assay [3] (setting [8]) it was 92% (active); in assay [3] (at 50.0 µM) it was 94.3% (active); in assay [4] (setting [7]), 7%; in assay [4] (setting [8]) it was 89% (active); in assay [4] (at 50.0 µM), 64.4%. Moreover, the growth inhibition in assay [5] (setting [7]) was -4%; in assay [5] (setting [8]), 93% (active); in assay [5] (at 50.0 µM) it was 93.2% (active); in assay [6] (setting [7]), 10%; in assay [6] (setting [8]), 91% (active); in assay [6] (at 50.0 µM) it was 93.8% (active).
With `O=C(O)CCCc1ccc2c(c1Br)C=CC2`, the growth inhibition is 10% in assay [1] (setting [7]); 68% in assay [1] (setting [8]); 72.3% (active) in assay [1] (at 50.0 µM); 13% in assay [2] (setting [7]); 72% (active) in assay [2] (setting [8]); 63.6% in assay [2] (at 50.0 µM). Besides, the growth inhibition in assay [3] (setting [7]) is 11%; in assay [3] (setting [8]), 73% (active); in assay [3] (at 50.0 µM) it was 87.2% (active); in assay [4] (setting [7]), 11%; in assay [4] (setting [8]) it was 74% (active); in assay [4] (at 50.0 µM), 72.9% (active). Also, the growth inhibition in assay [5] (setting [7]) is 8%; in assay [5] (setting [8]) it was 86% (active); in assay [5] (at 50.0 µM), 94% (active); in assay [6] (setting [7]), 3%; in assay [6] (setting [8]), 76% (active); in assay [6] (at 50.0 µM), 79.6% (active).
